Most compounds without a hit are left out; they make up all but 4.2% or so of the library.
FBA Mtb inh = inhibitors of M. tuberculosis fructose-bisphosphate aldolase. hit rate 2.3% among 360,000. purified M. tuberculosis FBA, fluorescence read-out. inhibition, % at 1 µM. P9WQA3; in the data active = inhibition above about 27%;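 also: 0% = vehicle and 100% = reference inhibitor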
Mtb betalactam = beta-lactam sensitization of Mtb H37Rv | hit rate 0.27% among 330,000 | M. tuberculosis H37Rv growth with meropenem, percent inhibition | inhibition, % at 25 µM; call rule not given here;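 also: growth measured after seven days incubation then overnight dye step; 0% = bacteria only wells and 100% = bacteria with antibiotic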
RecA intein inh = inhibitors of M. tuberculosis RecA intein splicing; P9WHJ3; cell-free RecA intein splicing, fluorescence; inhibition, % (concentration not given with the values); hit rate 0.75% among 290,000; AID 2221; in the data active = inhibition above about 30%; inconclusive = no clear call, values can overlap the other calls;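 also: 0% = vehicle wells and 100% = reference inhibitor control wells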
Target sequence (P9WHJ3 whole entry, looked up): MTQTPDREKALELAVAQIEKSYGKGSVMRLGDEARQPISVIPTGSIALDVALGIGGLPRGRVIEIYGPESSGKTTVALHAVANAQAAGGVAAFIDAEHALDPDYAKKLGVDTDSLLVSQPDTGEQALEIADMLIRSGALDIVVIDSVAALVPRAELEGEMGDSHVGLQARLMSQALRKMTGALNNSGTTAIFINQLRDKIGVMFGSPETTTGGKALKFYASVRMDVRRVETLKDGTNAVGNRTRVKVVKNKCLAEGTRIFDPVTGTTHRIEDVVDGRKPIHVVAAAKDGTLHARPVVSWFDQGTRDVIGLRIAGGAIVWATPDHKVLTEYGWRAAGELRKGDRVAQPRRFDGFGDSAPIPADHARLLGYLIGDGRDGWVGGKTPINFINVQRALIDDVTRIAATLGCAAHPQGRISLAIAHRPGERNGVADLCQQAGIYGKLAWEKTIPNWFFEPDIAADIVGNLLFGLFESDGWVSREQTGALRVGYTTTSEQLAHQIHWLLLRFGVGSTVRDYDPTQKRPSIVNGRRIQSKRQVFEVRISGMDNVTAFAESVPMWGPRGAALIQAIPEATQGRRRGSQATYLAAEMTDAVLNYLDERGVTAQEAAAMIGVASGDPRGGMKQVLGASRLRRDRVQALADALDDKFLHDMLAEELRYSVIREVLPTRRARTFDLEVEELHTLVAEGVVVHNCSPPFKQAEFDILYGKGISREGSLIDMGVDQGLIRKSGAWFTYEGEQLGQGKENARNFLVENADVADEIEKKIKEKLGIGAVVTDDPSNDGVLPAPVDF
CCHFV vOTU inh = blocks the CCHF virus ovarian tumor domain protease | CCHFV vOTU protease, Pep-AMC fluorescence | inhibition, % at 11.5 µM | hit rate 0.55% among 370,000; also: 0% = vehicle wells with enzyme and 100% = no enzyme wells
GDH-TPI inh = inhibits GDH-TPI coupling enzymes, artifact for Mtb FBA screen | GDH-TPI coupled enzyme counterscreen, NADH absorbance | inhibition, % at 4.8 µM | hit rate 1.2% among 360,000 | AID 588335;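 also: 0% = DMSO wells and 100% = wells lacking the enzyme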
Starred values were filed as active, the others as inactive; i = inactive; ? = inconclusive; / = not tested or not shown; + = active, no number. Rule as the data show it, unless noted: active = inhibition above about 30%; inactive = the rest.

SMILES	FBA Mtb inh	Mtb betalactam	RecA intein inh	CCHFV vOTU inh	GDH-TPI inh
COc1ccc(C2CC(c3ccccc3)=NN2c2ccc(S(N)(=O)=O)cc2)cc1OC (stereo not given)	+	-3	-40	-336	18
CN(Cc1ccccc1)S(=O)(=O)c1cccc(C(=O)OCc2ccccc2Cl)c1	/	/	/	4	/
Cc1nn(CCc2nn[nH]n2)c2nc(-c3ccc(Br)cc3)cc(C(F)(F)F)c12	19	100	4	-1	11
COc1ccc2cc(C(=O)c3ccccc3)c(=O)oc2c1	0	2	6	5	17
CC(C)c1nc(N(C)S(C)(=O)=O)nc(-c2ccc(F)cc2)c1/C=C/[C@H](O)C[C@@H](O)CC(=O)O	/	/	/	11	/
Cc1ccc2nc3c(cc(C(=O)NC4CCS(=O)(=O)C4)n3Cc3ccccc3)c(=O)n2c1 (stereo not given)	+	11	-114	-188	26
COc1ccc(-c2ccc3c(n2)CCCN3S(=O)(=O)c2ccccc2C)cc1	/	/	/	-11	/
CC(C)CN1C(=O)C[C@]2(C(=O)N(C)c3ccc(NS(=O)(=O)c4ccc(F)cc4)cc32)C1c1ccccc1 (stereo not given in full)	/	/	/	3	/
CCOC(=O)C1=C(N)OC2=C(C(=O)CCC2)C1c1cccnc1 (stereo not given)	0	-4	2	7	-3
CC1(C)CC(=O)C2=C(C1)OC(N)=C(C#N)C21CCN(C(=O)OCc2ccccc2)CC1	-1	-7	0	-9	-7
N=c1c(C(=O)NC2CCCC2)cc2c(=O)n3ccccc3nc2n1CC1CCCO1 (stereo not given)	+	4	i	-228	10
CC1(C)Cc2ccccc2-c2nc(NCCO)n(-c3ccccc3)c(=O)c21	173*	10	4	-126	18
N=c1c(C(=O)NC2CCCC2)cc2c(=O)n3ccccc3nc2n1C1CCCC1	123*	1	-466	-241	14
CN(C)CCCN(C(=O)/C=C/c1cccs1)c1nc2ccc(F)cc2s1	-2	/	6	-6	48*
CN(CC#Cc1ccccc1)C(N)=NC(=O)/C=C/c1ccccc1	/	/	/	1	/
CC(C)NC(=O)c1cc2c(=O)n3ccccc3nc2s1	-3	-4	-1	-319	-12
O=S(=O)(Nc1nc2ccccc2nc1N1CCc2ccccc2C1)c1ccc(Br)cc1	126*	-6	/	-62	18
COc1ccc(N(C)C(=O)c2cc3c(s2)-c2ccccc2OC3)c(OC)c1	4	?	12	0	30
CN1C(=O)c2cc(NC(=O)Nc3ccccc3F)ccc2OC[C@H]2O[C@@H](CC(=O)NCc3ccc(-c4ccccc4)cc3)CC[C@@H]21	/	/	/	-2	/
CCOC(=O)c1c(-c2ccc(OC)cc2)cn2ccccc12	26	-6	-1	-16	3
O=c1cc(O)c2c(=O)n(-c3ccccc3)c3c(c2o1)CCCCC3	2	-2	0	-20	32*
CCOC(=O)C1Nc2ccccc2C2c3ccccc3CC12 (stereo not given)	33*	47	19	-5	11
CC[C@H](CCC(=O)N(c1ccccc1)c1ccccc1)c1ccc(C)cc1	/	/	/	6	/
O=c1c2c3nc4ccccc4nc3n(CCN3CCOCC3)c2ncn1CCN1CCOCC1	22	/	/	-5	34*
COCCNc1nc(NCCCN2CCCC2=O)c2sc(-c3ccccc3)cc2n1	16	/	/	-1	31*
SMILES	FBA Mtb inh	Mtb betalactam	RecA intein inh	CCHFV vOTU inh	GDH-TPI inh
CC1CC(C)CN(CCCNC(=O)c2nn(C)c3c2CS(=O)(=O)c2ccccc2-3)C1 (stereo not given)	0	-6	-2	9	-2
COc1cc(/C=N/N=C(\N)c2nonc2N)cc(OC)c1O	-2	-4	-2	2	36*
COC(=O)Cc1[nH]nc2c1C(c1cc(OC)c(OC)c(OC)c1)C(C#N)=C(N)O2 (stereo not given)	1	1	18	7	5
O=C(CSc1nnc(COc2ccccc2)n1-c1ccc(Cl)cc1)Nc1ccc(OCc2ccccc2)cc1	/	/	/	-3	/
O=C(O)CC/C(=C\c1ccccc1[N+](=O)[O-])c1nc2ccccc2s1	2	-2	13	-7	7
C/C(=N\NC(=O)c1ccc(-n2cnnn2)cc1)c1ccc(Cl)cc1	-4	-2	/	16	0
COc1ccc2cc3cc(C(=O)NCCC(C)C)oc3nc2c1	134*	0	-2	-92	15
Cc1cc(C)c2c(n1)nn1c(N3CCN(Cc4ccccc4)CC3)cc(C)nc21	114*	/	/	-91	20
COc1ccc(C2=NN(C(=O)c3ccccc3)C(c3ccc(OC)c(OC)c3)C2)c(OC(C)=O)c1 (stereo not given)	0	-1	14	-2	9
CN(C)CCCN(Cc1ccccc1)C(=S)Nc1ccc(OC(F)F)cc1	142*	-9	-3	-19	7
CC1CN(C(=O)c2cc3c(=O)n4ccccc4nc3s2)CC(C)O1 (stereo not given)	196*	-17	-46	-122	34*
CC(C)C[C@@H](CO)N1Cc2nnn(Cc3ccccc3)c2-c2ccccc2S1(=O)=O	/	/	/	-5	/

Bioassay records from PubChem.
